Here are results for 63 compounds from PubChem BioAssay AID834 (PCMD, 2007).

Out of some 85,000 compounds screened, about 120 (0.14%) were called active.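 Rule for the calls: active = inhibition above 20%; inactive = inhibition below 20%.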 Only a selection was taken, and actives are over-represented in it overall.

The test can be described thus: clotrimazole potentiators killing Candida biofilms, primary screen, with clotrimazole, Alamar Blue (AID 834).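 Note: preformed 24 hr biofilms exposed to compound for 48 hr; 0% = biofilm without compound and 100% = blank killed by clotrimazole plus chlorhexidine.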 Conditions: C. albicans biofilm + clotrimazole, at 6 µM, stronger effect = higher value.
For `CC1CCN(S(=O)(=O)c2ccc(S(=O)(=O)NCc3ccco3)cc2)CC1`, the inhibition is 6.18% (inactive).

Regarding `CCCc1nc(NCc2ccc3c(c2)OCO3)c2nnn(Cc3ccccc3Cl)c2n1`, the inhibition is 7.6% (inactive).

On to `CN1C(=O)C(CC(N)=O)N(NC(=O)c2ccc(Cl)cc2)C1=S` (stereo not drawn), for which the inhibition is 7.03% (inactive).

As for `Cc1nnc(SCC(=O)NC2CCCC2)s1`, the inhibition is 1.39% (inactive).

For `COc1ccccc1-c1nc(C#N)c(N2CCC(C(N)=O)CC2)o1`, the inhibition is 7.17% (inactive).

Take `Cc1ccc(NC(=O)N2CCC(c3nc4c(nnn4Cc4c(F)cccc4Cl)c(=O)[nH]3)CC2)cc1`: the inhibition was 5.75% (inactive).

Turning to `CCOc1c(Br)cc(/C=C2\C(=O)N(CCC#N)N=C2C)cc1OC`, the inhibition is -1.46% (inactive).

As for `CCCOc1cc(C)c(S(=O)(=O)n2nnc3ccccc32)cc1C`, the inhibition was 2.8% (inactive).

In the case of `Cc1ccc(S(=O)(=O)NCC(C)NS(C)(=O)=O)cc1` (stereo not drawn), the inhibition was 3.23% (inactive).

Regarding `CCOc1ccc(C(=O)NC(C(=O)NCc2ccccn2)C(C)C)cc1` (stereo not drawn), the inhibition was -4.48% (inactive).

As to `Cc1cc(C)c(OCC(=O)N/N=C/c2ccco2)c(C)c1`, the inhibition was -5.16% (inactive).

Consider `COc1ccc(OC)c(-n2nnnc2SCC(=O)Nc2cc(C)ccc2OC)c1`, for which the inhibition is 4% (inactive).

On to `O=C(CCCn1c(SCC(=O)c2ccccc2)nc2ccccc2c1=O)NCC1CCCO1` (stereo not drawn), for which the inhibition is 0.02% (inactive).

For the compound `CCOCCn1c(C(C)C)nc2ccccc21`, the inhibition was 0.21% (inactive).

For `COc1ccc(CN(Cc2ccco2)S(=O)(=O)c2ccc(S(=O)(=O)N3CCCC3)cc2)cc1`, the inhibition was 1.45% (inactive).

Take `COc1ccc(CNCCCO)cc1OC`: the inhibition is 5.75% (inactive).

As to `CC1(C)NC(=O)N(CCCCSc2ccc(Cl)cc2)C1=O`, the inhibition is 4.05% (inactive).

Consider `CCN(CC)C(=O)CSc1nnc(C2CCCCC2)o1`, for which the inhibition is 2.47% (inactive).

Consider `C=C(C)CNC(=S)/N=c1\scc(C)n1CC`, for which the inhibition was 1.12% (inactive).

As to `Cn1c2c(c(=O)n(C)c1=O)C(c1cccc([N+](=O)[O-])c1)Nc1ccccc1O2` (stereo not drawn), the inhibition was 6.05% (inactive).

Take `COCCNC(=O)Cn1cc(C(=O)c2cccs2)c2ccccc21`: the inhibition was -3% (inactive).

Take `C=CCNC(=O)c1cc2nc(C3CC3)cc(C(F)F)n2n1`: the inhibition was 3.65% (inactive).

Consider `CC(=O)Nc1ccc(NC(=O)CSCc2cnn(-c3ccccc3)c2-n2cccc2)cc1`, for which the inhibition is 5.53% (inactive).

`CCCc1nc2sc3c(c2c(=O)n1NC(=O)CCCl)CCCC3`: the inhibition is -7.02% (inactive).

Take `O=S(=O)(NCCc1ccccc1)c1ccccc1`: the inhibition is 5.09% (inactive).

For `Cc1noc(COc2ccccc2OCc2onc(C)c2Cl)c1Cl`, the inhibition was -3.84% (inactive).

As for `COc1ccc(C2C(C#N)=C(/N=C/N3CCOCC3)OC3=C2C(=O)CC(C)(C)C3)cc1OC` (stereo not drawn), the inhibition was 13.5% (inactive).

As to `CCOc1ccc(S(=O)(=O)NCCSc2ccccc2)cc1`, the inhibition is -7.35% (inactive).

For the compound `Cc1ccc(Cc2c(C)nc3nc(SCC(=O)NCCN4CCOCC4)nn3c2C)cc1`, the inhibition was -3.03% (inactive).

On to `CCCc1cc(=O)[nH]c(SCC(=O)c2cc(C)n(CCC)c2C)n1`, for which the inhibition was 9.55% (inactive).

Take `CCOc1ccc(NC(=O)N(CC(C)C)CC(C)C)cc1`: the inhibition was -5.95% (inactive).

With `CC(C)(C)c1nc2ccccc2c(=O)n1N1C(=O)c2ccccc2C1=O`, the inhibition is 1.87% (inactive).

As to `Cc1ccc(CS(=O)(=O)CCC(=O)NC2CC2)cc1`, the inhibition is 8.04% (inactive).

For `Cc1[nH]n(-c2ccc(Cl)cc2)c(=O)c1/C=N/n1c(C)nc2ccccc2c1=O`, the inhibition was 7.46% (inactive).

With `CCc1c(O)cc2n(c1=O)-c1ccccc1C2(C)C`, the inhibition is 5.21% (inactive).

Take `FC(F)(F)c1cc(-c2ccco2)nc(NCc2ccc(Cl)cc2)n1`: the inhibition was -7.36% (inactive).

As for `Fc1ccccc1/C=C1\CCCC2=C1Nc1ncnn1C2c1ccccc1F` (stereo not drawn), the inhibition is 56.5% (active).

Consider `CC(C)(CNC(=O)c1cc(=O)[nH]c2ccccc12)N1CCOCC1`, for which the inhibition is 6.02% (inactive).

`COc1ccccc1C(=O)N1CC2(C)CC1CC(C)(C)C2` (stereo not drawn): the inhibition is -0.87% (inactive).

In the case of `COc1ccc(Br)cc1CN1CCN(C(=O)c2cccc(OC)c2OC)CC1`, the inhibition was -0.18% (inactive).

As for `COc1ccc(C2=NOC3(CC(=O)N(c4ccc(Cl)cc4)C3=O)C2)c(OC)c1` (stereo not drawn), the inhibition is 8.25% (inactive).

As to `S=C1NC(c2ccccc2)=NCN1c1ccc(Br)cc1`, the inhibition is 5.98% (inactive).

Turning to `CCn1c(SCC(=O)Nc2ccc(OC)c(OC)c2)nnc1-c1c[nH]c2ccccc12`, the inhibition is 2.3% (inactive).

For the compound `O=C(c1ccccc1Oc1ccccc1)N1CCN(c2ccc(F)cc2)CC1`, the inhibition was 6.89% (inactive).

For `CCOC(=O)C(C)n1cnc2sc(C)c(C)c2c1=O` (stereo not drawn), the inhibition was 9.63% (inactive).

Take `O=C(NCCSCc1ccccc1)c1ccc(Cl)c(S(=O)(=O)N2CCOCC2)c1`: the inhibition was 9.31% (inactive).

As for `CCC(C)NC(=O)CCCc1ccccc1` (stereo not drawn), the inhibition is 5.94% (inactive).

For `CCOc1ccc2c(c1)C(c1ccc(C)cc1)=NNC(c1ccc(C)cc1)=N2`, the inhibition is -0.27% (inactive).

`COC(=O)c1sc(=S)n(-c2ccc(Cl)cc2)c1C`: the inhibition was 5.98% (inactive).

Regarding `CC(C)NC(=O)CSc1nnc(COc2ccccc2Cl)o1`, the inhibition was 5.07% (inactive).

Consider `CC(=O)N(C)c1ccc(NC(=O)C(F)(F)F)cc1`, for which the inhibition is 0.77% (inactive).

For the compound `COc1ccc(CN(CC(=O)NC2CCCC2)C(=O)CCC(=O)Nc2cc(C)on2)cc1`, the inhibition is -2.23% (inactive).

Consider `Cc1nnc(SCc2nc3ccccc3nc2C)s1`, for which the inhibition was 5.78% (inactive).

Take `Clc1cccc(N=C2NN=C(c3ccc4c(c3)OCCO4)CS2)c1`: the inhibition is 1.81% (inactive).

Turning to `CCOC(=O)/C(C#N)=C\c1c(C)cc(C)c(COC(C)=O)c1C`, the inhibition was 5.54% (inactive).

In the case of `CC(C)(C)n1nnnc1C(c1ccc(Cl)cc1)N1CCSCC1` (stereo not drawn), the inhibition is 6.98% (inactive).

For the compound `CC(C)C(=O)Nc1ccc2c(c1)oc1ccccc12`, the inhibition is 9.6% (inactive).

Take `CCCCNC(=O)C1(c2ccc(OC)cc2)CCOCC1`: the inhibition was 3.55% (inactive).

Consider `CCCCNC(=O)C1CCCNC1=O` (stereo not drawn), for which the inhibition was 1.47% (inactive).

`CCOc1ccccc1C(=O)NC1CC2CCCC(C1)N2Cc1ccccc1` (stereo not drawn): the inhibition is 1.7% (inactive).

`Cc1cccc2nc(CSc3nc4[nH]ncc4c(=O)n3-c3cccc(Cl)c3)cc(=O)n12`: the inhibition was -2.14% (inactive).

With `Cc1ccc(-c2noc(CSc3nnc(-c4ccncc4)n3-c3ccc(F)cc3)n2)cc1`, the inhibition is 5.84% (inactive).

Take `COc1ccc(NC(=O)Cn2c(=O)n(Cc3ccco3)c(=O)c3ccccc32)cc1`: the inhibition is 7.9% (inactive).

In general, inhibition refers to the drop in the measured response relative to a control, in per cent.
